Compounds without any hit were thinned out: in the full panel of roughly 83,000, 20% have a hit.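 Compound tested at a single concentration for 48 hours in 96-well plates; a percent growth value below 10 was scored as active.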 Unmarked numbers belong to inactive results. Activity calls are given as the source filed them.
Tests used:
Test in all cases: NCI-60 one-dose screen, 48 h (100 = growth as untreated, 0 = no growth, -100 = all killed)
Conditions in all cases: 10 µM unless noted
SR leukemia = test system: SR leukemia
RPMI-8226 leukemia = test system: RPMI-8226 leukemia
OVCAR-8 ovarian = test system: OVCAR-8 ovarian
OVCAR-5 ovarian = test system: OVCAR-5 ovarian
OVCAR-4 ovarian = test system: OVCAR-4 ovarian
SK-OV-3 ovarian = test system: SK-OV-3 ovarian
IGROV1 ovarian = test system: IGROV1 ovarian
OVCAR-3 ovarian = test system: OVCAR-3 ovarian
HS 578T breast = test system: HS 578T breast
NCI/ADR-RES ovarian = test system: NCI/ADR-RES ovarian

SMILES	growth (SR leukemia)	growth (RPMI-8226 leukemia)	growth (OVCAR-8 ovarian)	growth (OVCAR-5 ovarian)	growth (OVCAR-4 ovarian)	growth (SK-OV-3 ovarian)	growth (IGROV1 ovarian)	growth (OVCAR-3 ovarian)	growth (HS 578T breast)	growth (NCI/ADR-RES ovarian)
CCCCCCCCCc1ccc(OCCOCCOCCOCCOCCOCCOCCOCCOCCO)cc1	-2.84% (active)	-12.1% (active)	9.01% (active)	48.3%	22.4%	110%	24.4%	2.54% (active)	8.85% (active)	1.74% (active)
O=C(O)c1cn(C2CC2)c2cc(N3CCN(C(=O)N(c4ccccc4)c4nc(-c5ccccc5)cs4)CC3)c(F)cc2c1=O	-5.43% (active)	9.25% (active)	12.5%	6.16% (active)	25.4%	-16.2% (active)	7.38% (active)	3.78% (active)	24.5%	2.3% (active)
COc1cc(OC)c(/C=C/C(=O)c2c(OC)cccc2OC)c(OC)c1	23.3%	16.7%	24.2%	4.82% (active)	68.4%	21.7%	-1.35% (active)	-42.2% (active)	88.7%	-22.1% (active)
Oc1c(Br)cc(Br)c2ccc(Cn3cc(-c4ccc(C(F)(F)F)cc4)nn3)nc12	-22.9% (active)	-1.77% (active)	59.5%	89%	54%	110%	79.6%	-7.84% (active)	101%	105%
COc1cc(C2c3cc(OC(C)=O)c(OC)cc3CC3C(=O)OCC32)ccc1OC(C)=O (stereo not given)	108%	93.1%	111%	93.9%	99.2%	111%	111%	121%	123%	106%
CC(=O)Oc1ccc(N2C(=O)C(Cl)=C(Nc3cccc(C(F)(F)F)c3)C2=O)cc1	80.4%	77.6%	97.9%	91.5%	110%	87.9%	97.1%	91.9%	107%	97.5%
N#Cc1c(-c2ccc(Cl)cc2)c(C#N)c2c(C#N)c(N)nn2c1N	69.5%	73.9%	88%	86.9%	82.4%	70.5%	74.1%	93.8%	79.4%	96.3%
C=CC(=O)N1CCN(c2cccc(Oc3nccc(Nc4nnc(-c5ccc(Br)cc5)s4)n3)c2)CC1	29.9%	50.4%	66%	89.9%	88.9%	80.2%	55.9%	19.2%	67.5%	48.4%
O=C(Nc1nc2ccc(C(=O)N3CCN(/C=C/c4ccccc4)CC3)cc2s1)c1ccc(NCCc2ccccc2)c([N+](=O)[O-])c1	-13.7% (active)	18.5%	68.4%	83.6%	42.9%	62.9%	64.3%	59.3%	69%	70.2%
N#CC(C#N)N=Nc1ccc(Br)cc1	-15.2% (active)	11.5%	28%	68.3%	17.7%	60.3%	49.1%	17.7%	87.1%	60.9%
COc1cc2nc3cc([N+](=O)[O-])ccc3c(NCCNCC(C)O)c2cc1OC (stereo not given)	-17.9% (active)	-13% (active)	-8.18% (active)	5.11% (active)	-32.4% (active)	20.8%	-16.5% (active)	-35.9% (active)	-1.12% (active)	75.1%
N=C(N)c1ccc(-c2ccc(-c3ccc(Cl)cc3Cl)s2)cc1	4.31% (active)	-24.4% (active)	-21.3% (active)	38.6%	-16.2% (active)	88%	-37.5% (active)	-16.4% (active)	71.6%	77.5%
COc1c(B(O)O)cccc1-c1nc2c(F)cc3[nH]ncc3c2c2c1CCCC2	1.26% (active)	-11.7% (active)	15.1%	7.97% (active)	6.02% (active)	18.2%	7.11% (active)	-0.0178% (active)	5.7% (active)	17.7%
O=C(CSC(=S)n1cnnc1)NC(=O)c1ccccc1	85.3%	100%	115%	100%	100%	105%	108%	96.7%	103%	99.7%
CC(C)(Sc1cc(C(C)(C)C)c(OC(=O)CCCC(=O)O)c(C(C)(C)C)c1)Sc1cc(C(C)(C)C)c(OC(=O)CCCC(=O)O)c(C(C)(C)C)c1	61.6%	21.9%	36%	76.2%	79.6%	91.5%	36.6%	21.1%	57%	70%

Reference: PubChem BioAssay (NCI)
